Test results: PubChem BioAssay (NCATS)
“And” between values parts separate entries of the source, which are not always exact repeats. Identical values can stand only once. Records with an inconclusive call do not appear. The source made the active and inactive calls. Calls follow the shape of the dose curve; as a rule, active = well fitted curve in the direction sought with a large enough effect; inconclusive = small, poorly fitted or top-dose-only effect, or another doubt; inactive = no such curve, though single readings can be large; an effect the other way counts as inactive or inconclusive.

Legend:
[1] = qHTS of pediatric cancer cell lines to identify multiple opportunities for drug repurposing: Primary screen for NB-EBc1 cells (AID 1347095); also: potency is read from the fitted curve at half-maximal effect
In short: (§1)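 500-1,000 cells/well; 5 h pre-incubation 37 °C/5% CO2; compound pinned; 48 h; CellTiter-Glo, 15 min RT; luminescence. MIPE 11-pt from 0.78 nM, NPC 8-pt from 0.59 nM final. Bortezomib 2.3 µM final as positive control.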

[2] = qHTS of pediatric cancer cell lines to identify multiple opportunities for drug repurposing: Primary screen for U-2 OS cells (AID 1347096); also: nearly all actives have a fitted effect of over 50% in size; also: potency is read from the fitted curve at half-maximal effect
In short: (§2)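 Viability after 48 h compound treatment at 37C, 500-1,000 cells/well, read as ATP luminescence with CellTiter-Glo. Primary screens used 11-point (MIPE, 0.78 nM-46 µM) or 8-point (NPC, 0.59 nM-46 µM) final concentrations; follow-up screens used 11-point dilutions.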

[3] = qHTS of pediatric cancer cell lines to identify multiple opportunities for drug repurposing: Primary screen for Saos-2 cells (AID 1347097); also: nearly all actives have a fitted effect of over 40% in size; also: potency is read from the fitted curve at half-maximal effect
In short: as §1

[4] = qHTS of pediatric cancer cell lines to identify multiple opportunities for drug repurposing: Primary screen for NB1643 cells (AID 1347099); also: nearly all actives have a fitted effect of over 50% in size; also: potency is read from the fitted curve at half-maximal effect
In short: as §1

[5] = qHTS of pediatric cancer cell lines to identify multiple opportunities for drug repurposing: Primary screen for LAN-5 cells (AID 1347100); also: potency is read from the fitted curve at half-maximal effect
In short: as §2

[6] = qHTS of pediatric cancer cell lines to identify multiple opportunities for drug repurposing: Primary screen for OHS-50 cells (AID 1347103); also: nearly all actives have a fitted effect of over 40% in size; also: potency is read from the fitted curve at half-maximal effect
In short: (§3)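 Cells (500-1,000/well) rested 5 h, then received compounds for 48 h; metabolically active cells were measured by CellTiter-Glo luminescence. Final concentrations spanned up to 46 µM (MIPE, 11-point) or 0.59 nM-46 µM (NPC, 8-point) in primary screens, 11-point in follow-ups.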

[7] = qHTS of pediatric cancer cell lines to identify multiple opportunities for drug repurposing: Primary screen for MG 63 (6-TG R) cells (AID 1347105); also: nearly all actives have a fitted effect of over 50% in size; also: potency is read from the fitted curve at half-maximal effect
In short: as §1

[8] = qHTS of pediatric cancer cell lines to identify multiple opportunities for drug repurposing: Primary screen for control Hh wild type fibroblast cells (AID 1347106); also: nearly all actives have a fitted effect of over 55% in size; also: potency is read from the fitted curve at half-maximal effect
In short: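 Cells (500-1,000/well) in growth media were settled 5 h at 37 degrees C, then given compounds for 48 h. Viability was read as CellTiter-Glo luminescence. Primary runs used MIPE at 11 points (0.78 nM-46 µM) and NPC at 8 points (0.59 nM-46 µM); follow-ups used 11 points.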

[9] = qHTS of pediatric cancer cell lines to identify multiple opportunities for drug repurposing: Primary screen for BT-12 cells (AID 1347101); also: nearly all actives have a fitted effect of over 25% in size; also: potency is read from the fitted curve at half-maximal effect
In short: as §3

[10] = qHTS of pediatric cancer cell lines to identify multiple opportunities for drug repurposing: Primary screen for Rh18 cells (AID 1347102); also: nearly all actives have a fitted effect of over 65% in size; also: potency is read from the fitted curve at half-maximal effect
In short: as §2

[11] = qHTS of pediatric cancer cell lines to identify multiple opportunities for drug repurposing: Primary screen for RD cells (AID 1347104); also: nearly all actives have a fitted effect of over 55% in size; also: potency is read from the fitted curve at half-maximal effect
In short: as §1

[12] = qHTS of pediatric cancer cell lines to identify multiple opportunities for drug repurposing: Primary screen for Rh41 cells (AID 1347108); also: nearly all actives have a fitted effect of over 70% in size; also: potency is read from the fitted curve at half-maximal effect
In short: as §1

[13] = qHTS of pediatric cancer cell lines to identify multiple opportunities for drug repurposing: Confirmatory screen for NB1643 cells (AID 1347109); also: potency is read from the fitted curve at half-maximal effect; nearly all actives have a fitted effect of over 45% in size
In short: as §2

[14] = qHTS of pediatric cancer cell lines to identify multiple opportunities for drug repurposing: Confirmatory screen for A673 cells (AID 1347110);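 also: potency is read from the fitted curve at half-maximal effect; cells exposed to compound for 48 h before the viability read; nearly all actives have a fitted effect of over 65% in size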
In short: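 Forty-eight-hour viability assay. Follow-up compounds ran at 11-point dilutions; positive control bortezomib at 2.3 uM final, neutral control DMSO.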

[15] = qHTS of pediatric cancer cell lines to identify multiple opportunities for drug repurposing: Confirmatory screen for LAN-5 cells (AID 1347113); also: potency is read from the fitted curve at half-maximal effect; nearly all actives have a fitted effect of over 65% in size
In short: as §2

[16] = qHTS of pediatric cancer cell lines to identify multiple opportunities for drug repurposing: Confirmatory screen for DAOY cells (AID 1347114); also: potency is read from the fitted curve at half-maximal effect; nearly all actives have a fitted effect of over 65% in size
In short: (§4)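 Viability measured as metabolically active cells via CellTiter-Glo luminescence following 48 hours of compound exposure, 11-point dilutions in confirmatory testing. 500-1,000 cells/well plated 5 hours before dosing; controls were DMSO and 2.3 µM bortezomib.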

[17] = qHTS of pediatric cancer cell lines to identify multiple opportunities for drug repurposing: Confirmatory screen for SJ-GBM2 cells (AID 1347116); also: nearly all actives have a fitted effect of over 60% in size; also: potency is read from the fitted curve at half-maximal effect
In short: as §4

[18] = qHTS of pediatric cancer cell lines to identify multiple opportunities for drug repurposing: Primary screen for Rh30 cells (AID 1347107); also: series mostly up to about 46 µM; nearly all actives have a fitted effect of over 75% in size
In short: as §2

[19] = qHTS of pediatric cancer cell lines to identify multiple opportunities for drug repurposing: Primary screen for SK-N-SH cells (AID 1347098)
In short: as §3

Measured: Potency

CCCS(=O)c1ccc2nc(NC(=O)OC)[nH]c2c1 (centres undefined)
inactive: [2] | [4] | [8]
active: [1] 10.5 µM | [3] 13.3 µM | [5] 16.8 µM | [6] 27.3 µM | [7] 13.3 µM and 18.7 µM

CCN(CC)C(=S)SSC(=S)N(CC)CC
active: [1] 11.8 nM and 31.3 µM | [2] 0.0743 µM | [3] 13.2 nM and 62.4 nM and 211 nM | [4] 83.3 nM and 124 nM and 668 nM | [5] 23.5 nM and 39.4 nM | [9] 15.3 nM and 72.7 nM and 174 nM | [10] 33.2 nM and 70 nM and 376 nM | [6] 0.0432 µM | [11] 11.8 nM and 35.1 nM and 150 nM | [7] 37.2 nM | [8] 166 nM and 111 nM and 1.19 µM | [12] 13.2 nM and 70 nM | [13] 8.27 µM | [14] 0.522 µM | [15] 0.147 µM | [16] 9.27 µM | [17] 1.31 µM

O=C(OC1C[C@H]2CC[C@@H](C1)[N+]21CCCC1)C(O)(c1ccccc1)c1ccccc1 (some centres undefined)
active: [4] 10.5 µM
not listed: [13] | [14] | [15] | [16] | [17] | [19]
inactive: all other assays above

CC(C)c1ccc2oc3nc(N)c(C(=O)O)cc3c(=O)c2c1
not listed: [13] | [14] | [15] | [16] | [17] | [19]
inactive: all other assays above

N=C(N=C(N)N)N1CCOCC1
not listed: [8] | [13] | [14] | [15] | [16] | [17] | [19]
inactive: all other assays above

Cc1cccc(-c2[nH]ncc2-c2ccc3ncccc3n2)n1
not listed: [6] | [12] | [13] | [14] | [15] | [16] | [17] | [19]
inactive: all other assays above

O=C(O)CCNC(=O)c1ccc(N=Nc2ccc(O)c(C(=O)O)c2)cc1
not listed: [9] | [13] | [14] | [15] | [16] | [17] | [19]
inactive: all other assays above

COCCCN1CCC(NC(=O)c2cc(Cl)c(N)c3c2OCC3)CC1
not listed: [6] | [8] | [13] | [14] | [15] | [16] | [17] | [19]
inactive: all other assays above

NS(=O)(=O)c1cc(C(=O)O)c(NCc2ccco2)cc1Cl
not listed: [13] | [14] | [15] | [16] | [17] | [19]
inactive: all other assays above

O=C(NC(Cc1cc(=O)[nH]c2ccccc12)C(=O)O)c1ccc(Cl)cc1 (centres undefined)
inactive: [1] | [2] | [3] | [5] | [10] | [6] | [11] | [7] | [18] | [12]

COc1ccc2cc([C@H](C)C(=O)O)ccc2c1
not listed: [8] | [13] | [14] | [15] | [16] | [17] | [19]
inactive: all other assays above

COc1c(O)cc2c(c1O)[C@@H]1O[C@H](CO)[C@@H](O)[C@H](O)[C@H]1OC2=O
not listed: [3] | [8] | [13] | [14] | [15] | [16] | [17]
inactive: all other assays above

CN(C)[C@@H](CCOc1cccc2ccccc12)c1ccccc1
inactive: [1] | [2] | [4] | [5] | [10] | [7] | [18] | [12]
active: [3] 26.4 µM | [6] 15.5 µM and 21.7 µM | [11] 33.2 µM

COc1cc(OC)c(C(=O)CCCN2CCCC2)c(OC)c1
not listed: [8] | [9] | [13] | [14] | [15] | [16] | [17] | [19]
inactive: all other assays above

COc1ccc(C2(C#N)CCC(C(=O)O)CC2)cc1OC1CCCC1 (centres undefined)
active: [4] 11.8 µM
not listed: [13] | [14] | [15] | [16] | [17] | [19]
inactive: all other assays above

Clc1ccc(C(Cn2ccnc2)OCc2ccc(Sc3ccccc3)cc2)c(Cl)c1 (centres undefined)
active: [14] 1.17 µM | [16] 18.5 µM
not listed: [3] | [4] | [5] | [9] | [11] | [13] | [15]
inactive: all other assays above

O=C(O)c1cccnc1Nc1cccc(C(F)(F)F)c1
not listed: [13] | [14] | [15] | [16] | [17] | [19]
inactive: all other assays above
